Measurements from PubChem BioAssay AID1159580 (chemical genetic matrix, 2015).
Screen size: about 5,500 compounds; about 2,000 (36%) were called active. Another 18% or so got no clear call; they are omitted. Cut-off read from the data, not from the text of the source: active = normalized growth mostly below about 0.91 (no sharp cut-off); inconclusive = no clear call, values can overlap the other calls; inactive = mostly above about 0.92. The list shows a part of the results.

Assay: chemical genetic growth profiling, strain panel (AID 1159580);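 note: tested at 20 µM; growth read once vehicle control cultures reached saturation at 30 °C; 1 = growth at the plate median or of vehicle wells; lower values mean less growth of the strain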
Conditions: growth OD

Measured: normalized growth

CN(C)[C@@H]1C(=O)C(C(N)=O)=C(O)[C@@]2(O)C(=O)C3=C(O)c4c(O)cccc4[C@@](C)(O)[C@H]3[C@H](O)[C@@H]12
inactive: S. cerevisiae deletion strains, locus YJR075W, strain HOC1, stronger effect = lower value 1.01 | S. cerevisiae deletion strains, locus YKL009W, strain mrt4, stronger effect = lower value 0.996 | S. cerevisiae deletion strains, locus YKL068W, stronger effect = lower value 0.997 | S. cerevisiae deletion strains, locus YKL085W, strain MDH1 (second series), stronger effect = lower value 0.999 | S. cerevisiae deletion strains, locus YKL085W, strain MDH1, stronger effect = lower value 0.999 | S. cerevisiae deletion strains, locus YKL160W, strain elf1, stronger effect = lower value 1.02 | S. cerevisiae deletion strains, locus YKL190W, strain CNB1, stronger effect = lower value 1.01 | S. cerevisiae deletion strains, locus YKR001C, strain vps1, stronger effect = lower value 0.989 | S. cerevisiae deletion strains, locus YKR026C, strain gcn3, stronger effect = lower value 1.01 | S. cerevisiae deletion strains, locus YKR091W, strain srl3, stronger effect = lower value 1.02 | S. cerevisiae deletion strains, locus YLL001W, strain dnm1, stronger effect = lower value 1.02 | S. cerevisiae deletion strains, locus YLL026W, stronger effect = lower value 1.03 | S. cerevisiae deletion strains, locus YLL041C, strain sdh2, stronger effect = lower value 1.02 | S. cerevisiae deletion strains, locus YLR027C, strain aat2, stronger effect = lower value 1.01 | S. cerevisiae deletion strains, locus YLR039C, strain RIC1, stronger effect = lower value 1.03 | S. cerevisiae deletion strains, locus YLR058C, strain SHM2, stronger effect = lower value 1 | S. cerevisiae deletion strains, locus YLR102C, strain apc9, stronger effect = lower value 0.995 | S. cerevisiae deletion strains, locus YLR113W, strain HOG1, stronger effect = lower value 0.995 | S. cerevisiae deletion strains, locus YLR221C, strain rsa3, stronger effect = lower value 1.01 | S. cerevisiae deletion strains, locus YLR258W, strain gsy2, stronger effect = lower value 1.01 | S. cerevisiae deletion strains, locus YLR262C, strain YPT6 (second series), stronger effect = lower value 0.997 | S. cerevisiae deletion strains, locus YLR262C, strain YPT6, stronger effect = lower value 1.02 | S. cerevisiae deletion strains, locus YLR268W, strain sec22, stronger effect = lower value 0.975 | S. cerevisiae deletion strains, locus YLR320W, strain mms22, stronger effect = lower value 1.01 | S. cerevisiae deletion strains, locus YLR330W, strain CHS5, stronger effect = lower value 1.01 | S. cerevisiae deletion strains, locus YLR342W, strain FKS1 (second series), stronger effect = lower value 0.976 | S. cerevisiae deletion strains, locus YLR342W, strain FKS1, stronger effect = lower value 1 | S. cerevisiae deletion strains, locus YLR357W, strain rsc2, stronger effect = lower value 1 | S. cerevisiae deletion strains, locus YLR370C, strain arc18, stronger effect = lower value 1.02 | S. cerevisiae deletion strains, locus YLR371W, strain rom2, stronger effect = lower value 1 | S. cerevisiae deletion strains, locus YLR384C, strain iki3, stronger effect = lower value 1.02 | S. cerevisiae deletion strains, locus YLR418C, strain cdc73, stronger effect = lower value 0.986 | S. cerevisiae deletion strains, locus YML016C, strain PPZ1, stronger effect = lower value 0.994 | S. cerevisiae deletion strains, locus YML032C, strain rad52, stronger effect = lower value 0.98 | S. cerevisiae deletion strains, locus YML120C, strain ndi1, stronger effect = lower value 1.01 | S. cerevisiae deletion strains, locus YML124C, strain tub3, stronger effect = lower value 1 | S. cerevisiae deletion strains, locus YMR058W, strain fet3, stronger effect = lower value 0.977 | S. cerevisiae deletion strains, locus YMR078C, strain ctf18, stronger effect = lower value 1 | S. cerevisiae deletion strains, locus YMR125W, strain sto1, stronger effect = lower value 1.01 | S. cerevisiae deletion strains, locus YMR129W, stronger effect = lower value 1.01 | S. cerevisiae deletion strains, locus YMR205C, strain PFK2, stronger effect = lower value 1.04 | S. cerevisiae deletion strains, locus YMR223W, strain ubp8, stronger effect = lower value 0.988 | S. cerevisiae deletion strains, locus YMR231W, strain pep5, stronger effect = lower value 1.02 | S. cerevisiae deletion strains, locus YMR307W, strain GAS1, stronger effect = lower value 0.994 | S. cerevisiae deletion strains, locus YNL067W, strain RPL9B, stronger effect = lower value 1.01 | S. cerevisiae deletion strains, locus YNL071W, strain lat1, stronger effect = lower value 1.02 | S. cerevisiae deletion strains, locus YNL128W, strain TEP1, stronger effect = lower value 1.01 | S. cerevisiae deletion strains, locus YNL153C, strain GIM3, stronger effect = lower value 0.998 | S. cerevisiae deletion strains, locus YNL183C, strain NPR1, stronger effect = lower value 0.95 | S. cerevisiae deletion strains, locus YNL209W, strain ssb2, stronger effect = lower value 1.01 | S. cerevisiae deletion strains, locus YNL233W, strain BNI4, stronger effect = lower value 1 | S. cerevisiae deletion strains, locus YNL248C, strain rpa49, stronger effect = lower value 0.966 | S. cerevisiae deletion strains, locus YNL250W, strain rad50, stronger effect = lower value 0.994 | S. cerevisiae deletion strains, locus YNL271C, strain bni1, stronger effect = lower value 0.984 | S. cerevisiae deletion strains, locus YNL298W, strain CLA4, stronger effect = lower value 0.968 | S. cerevisiae deletion strains, locus YNL307C, strain MCK1, stronger effect = lower value 1.01 | S. cerevisiae deletion strains, locus YNL322C, strain KRE1 (second series), stronger effect = lower value 1.01 | S. cerevisiae deletion strains, locus YNL322C, strain KRE1, stronger effect = lower value 1 | S. cerevisiae deletion strains, locus YNR049C, strain mso1, stronger effect = lower value 1.02 | S. cerevisiae deletion strains, locus YNR052C, strain pop2, stronger effect = lower value 0.995 | S. cerevisiae deletion strains, locus YOL006C, strain TOP1, stronger effect = lower value 1.03 | S. cerevisiae deletion strains, locus YOL012C, strain htz1 0.944 | S. cerevisiae deletion strains, locus YOL147C, strain pex11, stronger effect = lower value 0.991 | S. cerevisiae deletion strains, locus YOR001W, strain rrp6, stronger effect = lower value 1.04 | S. cerevisiae deletion strains, locus YOR061W, strain CKA2, stronger effect = lower value 1 | S. cerevisiae deletion strains, locus YOR069W, strain VPS5, stronger effect = lower value 1.01 | S. cerevisiae deletion strains, locus YOR070C, strain gyp1, stronger effect = lower value 1.01 | S. cerevisiae deletion strains, locus YOR080W, strain dia2, stronger effect = lower value 1.01 | S. cerevisiae deletion strains, locus YOR083W, strain WHI5, stronger effect = lower value 1.02 | S. cerevisiae deletion strains, locus YOR106W, strain vam3, stronger effect = lower value 1.02 | S. cerevisiae deletion strains, locus YOR136W, strain idh2, stronger effect = lower value 1.01 | S. cerevisiae deletion strains, locus YOR144C, strain elg1, stronger effect = lower value 0.996 | S. cerevisiae deletion strains, locus YOR184W, strain ser1, stronger effect = lower value 1 | S. cerevisiae deletion strains, locus YOR231W, strain MKK1, stronger effect = lower value 0.99 | S. cerevisiae deletion strains, locus YOR265W, strain rbl2, stronger effect = lower value 1.02 | S. cerevisiae deletion strains, locus YOR270C, strain vph1, stronger effect = lower value 1.04 | S. cerevisiae deletion strains, locus YOR290C, strain snf2, stronger effect = lower value 1 | S. cerevisiae deletion strains, locus YOR316C, strain cot1, stronger effect = lower value 1.01 | S. cerevisiae deletion strains, locus YPL051W, strain arl3, stronger effect = lower value 0.995 | S. cerevisiae deletion strains, locus YPL055C, strain LGE1, stronger effect = lower value 1.02 | S. cerevisiae deletion strains, locus YPL078C, strain atp4, stronger effect = lower value 1.03 | S. cerevisiae deletion strains, locus YPL106C, strain sse1, stronger effect = lower value 1.02 | S. cerevisiae deletion strains, locus YPL240C, strain hsp82, stronger effect = lower value 1.03 | S. cerevisiae deletion strains, locus YPL241C, strain CIN2, stronger effect = lower value 1 | S. cerevisiae deletion strains, locus YPL256C, strain CLN2, stronger effect = lower value 0.991 | S. cerevisiae deletion strains, locus YPR119W, strain clb2, stronger effect = lower value 1 | S. cerevisiae deletion strains, locus YPR141C, strain kar3, stronger effect = lower value 0.995 | S. cerevisiae deletion strains, locus YPR163C, strain tif3, stronger effect = lower value 1 | S. cerevisiae deletion strains, locus YPR167C, strain met16, stronger effect = lower value 1 | S. cerevisiae deletion strains, strain wtn01, stronger effect = lower value 0.985 | S. cerevisiae strains, strain wild type, stronger effect = lower value 1
